EPAC1 antagonist: qHTS for Antagonist of cAMP-regulated guanine nucleotide exchange factor 3 (EPAC1): primary screen; Rap guanine nucleotide exchange factor 3 (Homo sapiens), O95398; EPAC1 GEF assay, Rap1b-BODIPY-GDP exchange fluorescence; Potency, µM (highest dose often 115 µM), for inactives: top-dose activity change, negative = inhibition, actives largely listed as inhibitors; 360,000 compounds, 0.14% hits; AID 720709, 2013;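 further: potency means the concentration at half of the fitted maximal effect; plate controls were vehicle for no effect and positive control for full effect; nearly all actives have a fitted effect of over 50% in size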
EPAC2 antag: qHTS for Antagonist of cAMP-regulated guanine nucleotide exchange factor 2 (EPAC2): primary screen | AID 720708, 2013 | 360,000 compounds, 0.18% hits | EPAC2 GEF exchange of Rap1B-BODIPY-GDP, fluorescence | Rap guanine nucleotide exchange factor 4 (Homo sapiens), Q8WZA2 | Potency, µM (titrated, usually from 114 µM), for the others: at the highest dose activity, negative = inhibition, hits mostly inhibitors; further: potency means the concentration at half of the fitted maximal effect; on the % scale 0 is the no-effect control and ±100 the full control effect; nearly all actives have a fitted effect of over 45% in size
Target sequence (Q8WZA2 whole entry, looked up): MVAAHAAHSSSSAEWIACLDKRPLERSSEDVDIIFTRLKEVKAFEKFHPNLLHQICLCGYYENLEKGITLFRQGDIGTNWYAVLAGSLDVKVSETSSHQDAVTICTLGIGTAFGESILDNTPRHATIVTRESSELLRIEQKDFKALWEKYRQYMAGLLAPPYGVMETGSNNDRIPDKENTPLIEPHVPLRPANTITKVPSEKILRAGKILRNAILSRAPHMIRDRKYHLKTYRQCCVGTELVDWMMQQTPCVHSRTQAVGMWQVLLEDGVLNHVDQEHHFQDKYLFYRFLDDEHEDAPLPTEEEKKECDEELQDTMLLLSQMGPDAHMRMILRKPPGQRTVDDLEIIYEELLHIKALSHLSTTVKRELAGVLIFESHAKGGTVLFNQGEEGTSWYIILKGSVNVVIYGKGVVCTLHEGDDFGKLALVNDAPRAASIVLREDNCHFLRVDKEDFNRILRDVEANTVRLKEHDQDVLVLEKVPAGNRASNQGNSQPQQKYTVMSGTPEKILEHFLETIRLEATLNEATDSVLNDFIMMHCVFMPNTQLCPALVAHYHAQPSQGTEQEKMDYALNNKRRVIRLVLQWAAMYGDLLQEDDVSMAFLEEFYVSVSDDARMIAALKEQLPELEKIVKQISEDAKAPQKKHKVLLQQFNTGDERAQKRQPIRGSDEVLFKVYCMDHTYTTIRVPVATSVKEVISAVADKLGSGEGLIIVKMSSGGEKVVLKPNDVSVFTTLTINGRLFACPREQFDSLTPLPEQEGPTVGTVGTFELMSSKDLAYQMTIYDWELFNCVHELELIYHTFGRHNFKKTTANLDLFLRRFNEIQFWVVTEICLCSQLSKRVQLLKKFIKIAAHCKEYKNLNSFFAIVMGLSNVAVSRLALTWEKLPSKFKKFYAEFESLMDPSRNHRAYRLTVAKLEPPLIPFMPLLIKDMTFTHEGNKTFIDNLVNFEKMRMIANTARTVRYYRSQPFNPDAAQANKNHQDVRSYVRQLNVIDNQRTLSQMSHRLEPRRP
KCNH2 WT inh: qHTS for Inhibitors of KCHN2 3.1: Wildtype qHTS; Voltage-gated inwardly rectifying potassium channel KCNH2 (Homo sapiens), Q12809; U2OS, BacMam KCNH2, thallium flux FluxOr; active compounds read low; activity change, % at 1.84 µM; 340,000 compounds, 0.37% hits;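 active means maximum activity change below -70%; inconclusive means maximum activity change between -70% and -50%; inactive means maximum activity change above -50%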; further: on the % scale 0 is the no-effect control and ±100 the full control effect
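U2OS cells transduced with wild-type KCNH2 virus are loaded with FluxOr dye for 45 min, and thallium flux is measured in kinetic reads before and after stimulation buffer. Rate constants are normalized to DMSO controls.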
EPAC1 agonist: qHTS for Agonist of cAMP-regulated guanine nucleotide exchange factor 3 (EPAC1): primary screen; EPAC1 agonist qHTS, biochemical assay; response scale: 100% = response to 6.5 mM cAMP; Potency, µM (highest dose often 154 µM), inactives show top-dose activation, actives largely listed as activators; 360,000 compounds, 0.073% hits; AID 720707, 2013; further: potency means the concentration at half of the fitted maximal effect; nearly all actives have a fitted effect of over 60% in size
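Multi-concentration qHTS readout: loss of Rap1B-bound BODIPY-GDP fluorescence driven by 100 nM EPAC1 with excess GDP (50 uM), monitored kinetically at room temperature; agonist response expressed relative to 6.5 mM cAMP.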
EPAC2 agonist: qHTS for Agonist of cAMP-regulated guanine nucleotide exchange factor 4 (EPAC2): primary screen; EPAC2 activation, biochemical qHTS; response scale: 100% = 6.5 mM cAMP response; 360,000 compounds, 0.079% hits; Potency, µM (titrated, usually from 154 µM), inactives show at the top dose activation, actives largely listed as activators; AID 720711, 2013; further: potency means the concentration at half of the fitted maximal effect; nearly all actives have a fitted effect of over 50% in size
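Nucleotide exchange monitored as fluorescence drop when BODIPY-GDP leaves Rap1B. Reaction: 100 nM EPAC2, 250 nM RAP1B-BODIPY-GDP, 50 uM GDP, room temperature, kinetic read over 30 min. Activity expressed relative to 6.5 mM cAMP.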
KCNH2 3.1 block: qHTS for Inhibitors of KCHN2 3.1: Mutant qHTS; Potassium voltage-gated channel subfamily H member 2, brain isoform KCNH2 3.1 (human); U2OS KCNH2 3.1, thallium flux FluxOr; active compounds read low; activity change, % (tested at about 1.8 µM); 340,000 compounds, 0.95% hits;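 active means maximum activity change below -70%; inconclusive means maximum activity change from -70% to -50%; inactive means maximum activity change above -50%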;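 further: thallium influx rate constant from kinetic fluorescence after stimulation buffer; on the % scale 0 is the no-effect control and ±100 the full control effect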
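We transduce U2OS cells with the mutant 3.1 virus, culture them overnight, load FluxOr with Red40 quencher for 45 min, then add stimulation buffer and read kinetically for 2 min to derive a normalized rate constant.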
The depositor's hits bear a star; i = inactive; ? = inconclusive; · = not tested or not shown; [ ] = remark or other dose. Rows were chosen to be rich in hits. Some 1.4% of all compounds tested hit in one or more screens of this group. Unless noted, the call rests on the fitted dose curve; in most records, active means well fitted curve in the direction sought with a large enough effect; inconclusive means small, poorly fitted or top-dose-only effect, or another doubt; inactive means no such curve, though single readings can be large; an effect the other way counts as inactive or inconclusive.

SMILES	EPAC1 antagonist	EPAC2 antag	KCNH2 WT inh	EPAC1 agonist	EPAC2 agonist	KCNH2 3.1 block
CCOC(=O)C(=O)N(Nc1ccccc1C)c1ccccc1C	-21.5%	-1.7%[57.1 µM]	·	-0.8%	0.8%	15.5
Cc1cc(=O)[nH]c(SCC(=O)NCC2CCCO2)n1 (stereo not given)	14.8%	13.2%	-234.6*	-14.1%	5.4%	-20.2
CCN(Cc1ccccc1)C(=O)CSc1ccccc1C(=O)O	7.5%	18.8%	-232.9*	-16.4%	6.4%	-176.1*
Cc1ccc(CNc2ccc3c(c2)ncn3C(C)(C)C)cc1	-7.5%	-11.8%	·	7.2%	1.3%	·
CCCc1nc2c3ccccc3ccn2c1Cc1cccc(F)c1	-8.8%	-5.2%	·	3.2%	15.9%	·
CC1(C)CC[C@]2(C(=O)O)CC[C@]3(C)C(=CC[C@@H]4[C@@]5(C)CC[C@H](O[C@@H]6O[C@H](C(=O)O)[C@@H](O)[C@H](O[C@@H]7OC[C@H](O)[C@H](O)[C@H]7O)[C@H]6O)C(C)(C)[C@@H]5CC[C@]43C)[C@@H]2C1	50.1µM*	5.6%	-14.6	-25.0%	-8.1%	9.6
O=C(c1ccc(Br)o1)N1CCN(c2ccc3nnc(-c4ccccc4)n3n2)CC1	-7.1%	5.3%	-1.1	0.5%	9.7%	5.7
COc1ccc(N2CCN(CC(O)COC(c3ccc(F)cc3)c3ccc(F)cc3)CC2)cc1 (stereo not given)	-23.9%	-16.0%	-82.3*	1.7%	10.6%	-119.3*
CC1CCCC(C)N1C(=O)COC(=O)COc1ccc(C#N)cc1 (stereo not given)	-21.6%	0.9%	-8.3	-8.6%	2.3%	5.9
O=C1c2cccc3c(O)ccc(c23)C(=O)N1c1ccc(Cl)cc1	252.4%	220.2%	-19.0	100µM*	112µM*	-3.3
Oc1ccc(N=Cc2ccc(-c3cccs3)s2)cc1	31.6µM*	?	5.6	17.7%	25.0%	17.8
CC1(c2ccc3ccccc3c2)CCC(=O)O1 (stereo not given)	-9.7%	0.9%	-104.5*	1.9%	-1.0%	6.7
O=C(CSc1nnc(-c2cccc(F)c2)o1)N1CCCC1	19.9%	5.4%	-1.1	14.9%	8.7%	-3.1
O=C(c1ccc(Cl)cc1)N1CCN(c2ccnc3cc(Cl)ccc23)CC1	?	-22.0%	-9.9	12.0%	15.7%	-87.4*
CN1CCN(c2ccc(NC(=S)NC(=O)c3cccc4c(Cl)cccc34)cc2)CC1	-23.3%	5.3%	4.9	5.4%	-13.0%	-90.6*
CC(/C=C1\SC(=S)N(CCCC(=O)Nc2ccc(C(=O)O)c(O)c2)C1=O)=C\c1ccccc1	?	?	-9.7	-5.3%	6.0%	6.2
COc1ccccc1C(=O)NCC(=O)NCc1cc(=O)n(C)c(=O)n1C	-2.1%	-6.0%	-14.0	12.8%	4.3%	14.6
Cc1oc(C(C)(C)C)cc1C(N)=O	?	-5.0%	-2.3	-3.3%	1.8%	4.2
COc1cc2c(cc1OC)[C@@H](NC(=O)Cc1ccc(F)cc1)[C@H](OCc1ccccc1)C2	-8.5%	10.2%	-15.7	-12.5%	-5.6%	-131.4*
O=C(CNC(=O)/C(=C\c1ccccc1)NC(=O)c1ccc(Br)cc1)OCc1ccccc1	-6.7%	7.5%	-42.0	14.4%	4.9%	?
CC(NC(=O)COc1ccccc1-c1ccccc1)c1ccccc1 (stereo not given)	-17.1%	39.8µM*	i	1.3%	5.7%	-0.4
COc1cccc(C(=O)N2CCC[C@@H]2C(=O)N2CCC[C@H]2C(=O)NCc2ccncc2)c1	10.7%	8.0%	·	-1.3%	4.7%	·
Cc1ccc2oc(=O)n(CC(=O)N3CCOCC3)c2c1	3.4%	19.7%	-142.0*	-6.8%	9.9%	-8.4
COc1ccc(N2CCN(CCCNC(=O)c3cc4sccc4n3C)CC2)cc1	0.3%	-2.7%	-109.4*	2.0%	10.8%	-93.7*
O=P(c1ccccc1)(c1ccccc1)c1cc(S(=O)(=O)O)ccc1O	-3.2%	3.7%	-4.6	4.4%	-2.6%	-5.2
SMILES	EPAC1 antagonist	EPAC2 antag	KCNH2 WT inh	EPAC1 agonist	EPAC2 agonist	KCNH2 3.1 block
Cc1cccc(C)c1NC(=O)C1(C)CN(S(C)(=O)=O)CC(=O)N1CCc1ccccc1F (stereo not given)	7.7%	-19.6%	·	5.1%	-0.6%	·
Nn1c(=S)[nH]c2sc3c(c2c1=O)CCCC3	6.0%	-0.6%	-2.8	1.4%	5.6%	-8.1
CC(C)c1ccc(/C=C(\NC(=O)c2ccccc2)C(=O)NCCCn2ccnc2)cc1	-8.4%	-15.7%	-18.6	0.7%	-8.2%	-102.0*
OC(c1cccc(Cl)c1)c1ncc(-c2cccc(C(F)(F)F)c2)[nH]1 (stereo not given)	0.3%	-11.2%	·	-8.7%	3.0%	·
COc1cc(/C=N/NC(=O)c2ccc(Cl)c(S(N)(=O)=O)c2)ccc1OCC(N)=O	-19.8%	-9.3%	-142.3*	2.0%	7.8%	21.6
CCOC(=O)C1(CCCc2ccccc2)CCN(C2CCSCC2)CC1	-16.6%	-5.7%	-125.6*	-15.5%	5.7%	-107.4*
COCCOc1cc(NC(=O)CS(=O)(=O)CC(=O)N(C)C)c(Cl)cc1Cl	4.0%	24.9%	-16.2	4.4%	3.0%	-9.0
Cc1ccc(NC(=O)COc2cccc(/C=C3\SC(=S)N(CCC(=O)O)C3=O)c2)cc1Cl	50.1µM*	33.6%	-1.8	?	-8.1%	8.8
Cc1cccc(NC(=O)CN(C2=NC3CS(=O)(=O)CC3S2)c2ccccc2F)c1 (stereo not given)	-11.5%	-19.4%	1.1	-7.4%	-6.7%	4.9
O=C(CCCCn1c(=S)[nH]c2ccsc2c1=O)NCc1ccco1	7.6%	-1.9%	-13.8	3.1%	0.7%	-71.5*
O=C(COc1cccnc1[N+](=O)[O-])N1N=C(c2ccc(Cl)cc2)CC1c1ccco1 (stereo not given)	-9.9%	-2.3%	18.1	10.2%	3.7%	-33.1
CCc1cc2c(CN3CCN(Cc4ccccc4)CC3)cc(=O)oc2cc1O	0.4%	-4.5%	15.4	7.3%	9.3%	-0.2
O=C(CN1CCN(c2ccc(F)cc2)CC1)N1CCC(Cc2ccccc2)CC1	-7.7%	-2.3%	42.7	6.2%	6.7%	-29.3
CCOC(=O)/C(C#N)=C\c1cc(C)n(-c2ccccc2)c1C	-2.8%	-4.0%	-6.7	10.6%	12.1%	-0.7
COCCNC(=O)c1ccccc1NC(=O)CN(c1ccc2c(c1)OCO2)S(C)(=O)=O	-10.4%	-4.4%[57.1 µM]	-6.0	3.6%	8.6%	2.3
